Assay outcomes from PubChem BioAssay.
Pf Dd2 inh = inhibitors of Plasmodium falciparum Dd2 growth; hit rate 4.3% among 120,000; Potency, µM (series often up to 28.9 µM), hits mostly inhibitors; AID 1347417; P. falciparum Dd2 growth, SYBR Green, 72 h; active = well fitted inhibition curve with a large enough effect; note: nearly all actives have a fitted effect of over 65% in size
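Readout: SYBR Green fluorescence, 485 nm excitation, 535 nm emission, after ~16 h lysis at 37C. Before that, Dd2-infected red cells (2.5% hematocrit) grew 72 h with compound, 29 uM top final concentration.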
Numbers stand for hits; i = inactive; ! = not confirmed by another sample; [ ] = dose if it differs, or a comment. Shown is part of a subset that was picked to be rich in hits.

SMILES	Pf Dd2 inh
CN(C)C(=O)N1CCCn2nc(CNC(=O)C(=O)c3ccco3)cc2C1	i
CN(C)c1ccc2ncc(Nc3cc(F)cc(N4CCOCC4)c3)n2n1	10µM
Cc1ccc2nc(C3CCCN(Cc4cccc(-c5cccnc5)c4)C3)[nH]c(=O)c2c1 (stereo not given)	6.31µM
O=C1c2ccccc2CN1C1CCN(Cc2ccc(C(F)(F)F)cc2)CC1	i
CN(C)c1cc(N2CCCC(NC(=O)Cc3cccs3)C2)ncn1 (stereo not given)	i[5.79 µM]
N#Cc1ccc(C(=O)Nc2cccc(-c3nnc4n3CCCC4)c2)cc1	1.3µM
Cc1cnc(C2CCNC2)n1C(C)C (stereo not given)	i
CC(=O)N[C@@H]1C=C[C@@H](c2c(C)nn(-c3ccc(C)c(Cl)c3)c2C)C1	i
COc1ccc(-c2noc([C@@H](C)NS(=O)(=O)CC(C)C)c2C(=O)O)cc1	i
COc1nc2c(cc1CNC(=O)c1c(C)cccc1C)C(=O)N(C1CCCC1)C2	i
CN1CCC(CNC(=O)c2cc(-c3ccc(F)cc3)cc3ncn(C)c23)CC1=O (stereo not given)	i
CC(C)CN1CCN(C(=O)C2(CCO)CC23CCOCC3)CC1 (stereo not given)	i
Cc1ccc(-c2csc(-c3c(N)c(C(=O)c4ccc5c(c4)OCO5)n4ccccc34)n2)cc1C	i
O=C(Cc1ccc(F)cc1)N1CCN(c2cc(C(F)(F)F)ncn2)CC1	i
Cc1ccc(Cc2c(C)nc3nc(SCC(=O)NC(C)c4ccccc4)nn3c2C)cc1 (stereo not given)	i
Cc1nc(-c2ccccc2Br)cc([C@H]2CN3CC[C@H]2C[C@@H]3CNC(=O)c2cccs2)n1	i
CCC1Oc2ccc(NC(=O)c3c(F)cccc3F)cc2CN(Cc2ccc3c(c2)OCO3)C1=O (stereo not given)	i
CCn1cc(S(=O)(=O)N2C[C@@H](C(=O)NC)[C@H](c3n[nH]c(C)n3)C2)cn1	i
O=C(CCc1ccccc1)N1CCc2c([nH]c3ccccc23)C1c1ccc(F)cc1 (stereo not given)	11µM
CCC(C)NC(=O)CC1=CSC2=NC(C)=C(C(=O)OC)C(c3cccc([N+](=O)[O-])c3)N12 (stereo not given)	i
COCCNC(=O)c1ccc2c(c1)N(C)C(CC(=O)N1CCC(N)CC1)CO2 (stereo not given)	i
CC(=O)c1cccc(NC(=O)OC[C@H]2C[C@@H]3CCN2C[C@@H]3c2cc(C3CCCC3)nc(-c3ccncc3)n2)c1	i
COc1ccc(-c2cc(N3CCC(NC(=O)c4ccccc4C)C3)n[nH]2)cc1 (stereo not given)	i
CSc1ccc(-c2ccc(=O)n3c2[C@@H]2C[C@@H](CN(S(=O)(=O)c4cccs4)C2)C3)cc1	8.91µM
COc1ccc(-c2noc([C@@H]3C[C@@H](O)CN3Cc3cccnc3)n2)cc1	i
SMILES	Pf Dd2 inh
Cc1ccccc1CCC1CCCNC1 (stereo not given)	11.2µM
O=C(Nc1ccccc1)[C@H]1O[C@H](CCN2CCN(c3ccccn3)CC2)CC[C@@H]1O	i
O=C(NC1C[C@H]2CC[C@@H](C1)N2C(=O)CCC1CCCC1)c1ccncc1 (stereo not given in full)	i
Cc1ccc(C(=O)N2CCc3sc(C(=O)NCc4ccc(C)o4)cc3C2)cc1	11µM
FC(F)(F)CN1C2CCC1CN(c1cc(Cl)ncn1)C2	i
CNCC(=O)N1CCCC(N2CCN(Cc3ccc4c(c3)OCO4)CC2)C1 (stereo not given)	i
COCCc1nncn1C1CCN(S(=O)(=O)c2ccc(C(F)(F)F)cc2)CC1	i
COc1ccc(-c2nc(C3CC3)nc3c2CN(C(=O)c2ccc(C(F)(F)F)cc2)CC3)cc1	i
Cc1ccc(-c2cccc(CN)c2)cc1Cl	11.2µM
Cc1ccc(C)c(NC(=O)Nc2cc3c(cc2N2CCCCC2)n(C)c(=O)n3C)c1	10µM
COCC(=O)N1CCCC(c2noc(COC)n2)C1 (stereo not given)	i
COC(=O)N1CCC2(C1)C(=O)N(CCc1ccccc1)c1ccccc12 (stereo not given)	13µM!
COc1ccc(CN2CCNc3cc(Nc4ccccc4)ncc3C2)cc1O	i
CC(=O)Nc1cc(-c2cc(C(=O)NCc3cccnc3)c3c(c2)N(C)CCO3)ccn1	i
Cc1cc(CNC(=O)c2cc(-c3ccccc3)cc3c2OCCN3C)no1	i
COc1ccc(-c2cc(N3CCC(NC(=O)c4ccc(Br)cc4)C3)n[nH]2)cc1 (stereo not given)	i
CCOc1ccc(NCc2cccn2-c2nnc(N3CCC(C(=O)NCCc4ccc(OC)c(OC)c4)CC3)s2)cc1	7.08µM
Cc1ccc(NC(=O)c2ccc3c(c2)N(C)C2CCCN2C3=O)cc1 (stereo not given)	i
C#CCNC(=O)c1onc(-c2ccc(OC)cc2)c1[C@H](C)O	i
COc1ccc(N2CC3CCC(C2)N3Cc2cccc(-c3ccc(F)cc3F)c2)cc1	i
O=C(c1ccc(Cl)cc1)N1CCC2(C1)C(=O)N(Cc1ccccc1)c1ccccc12 (stereo not given)	i
CC(=O)Nc1cc(-c2cc(C(=O)NCc3cc(C)on3)c3c(c2)N(C)CCO3)ccn1	7.9µM
O=C(c1cnccn1)N1CCc2onc(C(c3ccccc3)c3ccccc3)c2C1	i
COc1ccc(CC(=O)N2CCC3(C2)C(=O)N(CCc2ccccc2)c2ccccc23)cc1 (stereo not given)	i
O=C1c2c(-c3nc(-c4ccsc4)no3)nnn2CCN1CC1CCCO1 (stereo not given)	i
COC(=O)[C@@H](C)NC(=O)[C@H]1CN(S(=O)(=O)c2ccccc2)CCN1C(=O)NC1CCCCC1	i
